# Data published in PubChem BioAssay (NCI).
# This is part of a sample that, as a whole, favours compounds with a hit. Of some 83,000 tested, about 20% had one in any assay.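 Growth was measured after 48 h exposure to one concentration of compound in 96-well plates. Values under 10 count as active.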 A number with no mark means an inactive call. Calls of active or inactive are those of the source.
# Legend:
# Assay in all cases: NCI-60 one-dose screen, 48 h (100 = growth as untreated, 0 = no growth, -100 = all killed)
# Details in all cases: 10 µM unless noted
# [1] = tested on: HCT-15 colon
# [2] = tested on: HT29 colon
# [3] = tested on: SNB-75 CNS
# [4] = tested on: SNB-19 CNS
# [5] = tested on: U251 CNS
# [6] = tested on: PC-3 prostate
# [7] = tested on: SK-MEL-5 melanoma
# [8] = tested on: UACC-62 melanoma
# [9] = tested on: LOX IMVI melanoma
# [10] = tested on: SK-MEL-28 melanoma
SMILES,growth [1],growth [2],growth [3],growth [4],growth [5],growth [6],growth [7],growth [8],growth [9],growth [10]
CC(=O)[C@H]1CC[C@H]2[C@@H]3C[C@H](C)C4=CC(=O)CC[C@]4(C)[C@H]3C(=O)C[C@]12C,97.3%,101%,89.6%,100%,98.2%,91.2%,100%,97.1%,92.2%,115%
CC[N+](CCCCCCCCCC[N+](CC)(c1ccccn1)c1ccccn1)(c1ccccn1)c1ccccn1,58.6%,-34% (active),6.81% (active),13.3%,6.56% (active),2.94% (active),-72.4% (active),0.363% (active),-54.4% (active),15.1%
Cc1cc(Br)c(C)cc1Br,101%,94.2%,100%,108%,98.9%,95.8%,96.9%,102%,97.6%,103%
COc1ccc2c(c1)[n+](=O)c(/C=C/C(=O)c1cc(OC)c(OC)c(OC)c1)c(C)n2[O-],11%,47%,68.7%,97%,53.7%,55.2%,93.4%,63.8%,51.3%,71.6%
O=C(/C=C(\Nc1ccccc1)c1ccccc1)c1cn(-c2ccc([N+](=O)[O-])cc2)nn1,84.7%,96.9%,91.8%,97.6%,87.5%,80.1%,97.1%,84.9%,88.5%,83.7%
Fc1ccccc1C1c2ccccc2-c2nccn21 (stereo not given),99.2%,100%,98.2%,100%,98.8%,87.3%,97%,89%,98.1%,109%
COC(=O)C1=CCC(n2cnc3c(N)ncnc32)O1 (stereo not given),109%,103%,98.1%,104%,104%,98%,104%,92.8%,96.4%,115%
NS(=O)(=O)c1ccc(N2CC(c3nc4ccccc4[nH]3)CC2=O)cc1 (stereo not given),107%,97.8%,67.9%,101%,99.7%,90.8%,99.8%,97.4%,94.2%,103%
CSc1nc(Nc2ccc(S(=O)(=O)Nc3ccon3)cc2)c(C#N)c(-c2ccc(Cl)cc2)n1,87.9%,101%,102%,101%,88.2%,109%,97.4%,107%,62.3%,118%
O=C(c1ccccc1)c1ccc(Oc2ccc([N+](=O)[O-])cc2[N+](=O)[O-])cc1,2.7% (active),2.81% (active),85.2%,77.4%,35%,75.4%,32.2%,62%,5.97% (active),101%
Cc1cccc2nnc(-c3ccccc3)n12,101%,106%,107%,97.1%,108%,104%,110%,99.6%,99.4%,112%
CSc1nc2nc3c(c(-c4ccc(C)cc4)c2c(=O)[nH]1)CN(C)C/C3=C\c1ccc(C)cc1,116%,103%,93%,97.3%,91.2%,98.5%,77.1%,93.8%,90%,111%
Nc1ccc2c(c1Br)Cc1ccccc1-2,69.9%,111%,87.7%,98.9%,93.6%,83.4%,107%,91%,90.5%,121%
Cn1cc(NC(=O)Nc2cc(C(=O)O)n(C)c2)cc1C(=O)O,113%,107%,103%,118%,100%,-76.4% (active),93.6%,90%,98.1%,121%
CCCCCc1c(C)[nH]c(/C=C2\N=C(c3ccc[nH]3)C=C2Oc2ccc(Cl)cc2)c1C,-26.6% [100 µM] (active),0.582% [100 µM] (active),-40% [100 µM] (active),-32.9% [100 µM] (active),-94.9% [100 µM] (active),5.67% [100 µM] (active),-90% [100 µM] (active),-83.2% [100 µM] (active),-69.2% [100 µM] (active),-52.4% [100 µM] (active)
COC(=O)N/N=C/c1coc2ccc(Cl)cc2c1=O,97%,95.4%,80.5%,98.4%,96.7%,74%,106%,93.9%,86.7%,100%
O=C1N=C(N2CCOCC2)S/C1=C\c1cn(-c2ccccc2)nc1-c1ccccc1,89.4%,80.5%,-30.2% (active),72.1%,66.1%,90.4%,66.4%,77.8%,76%,72%
CC(C)CNc1nc(N=[N+]=[N-])nc(NCC(C)C)n1,54% [100 µM],60.4% [100 µM],37.3% [100 µM],54.8% [100 µM],61.9% [100 µM],23.3% [100 µM],54.6% [100 µM],59.1% [100 µM],72.6% [100 µM],76.9% [100 µM]
COc1ccc(C2=NN(C(C)=O)C(c3cccc(Nc4ccnc5cc(Cl)ccc45)c3)C2)cc1 (stereo not given),44.8%,7.9% (active),56.4%,56.5%,51%,31%,43.7%,68.6%,42.7%,73%
COC(=O)[C@H](CCCCNC(=O)OCc1ccccc1)NC(=O)[C@@H](NC(=O)Nc1cc(C(F)(F)F)cc(C(F)(F)F)c1)C(C)C,13.4% [100 µM],-60.8% [100 µM] (active),-88.7% [100 µM] (active),28% [100 µM],-88% [100 µM] (active),-83.9% [100 µM] (active),-43.4% [100 µM] (active),-83.6% [100 µM] (active),-83.3% [100 µM] (active),-86.3% [100 µM] (active)
O=c1[nH]c(N2CCC(Cc3ccccc3)CC2)nc2sc3c(c12)CCCC3,101%,83.8%,89.4%,106%,91.7%,72.7%,102%,98.1%,97.4%,115%
COC(=O)[C@H](Cc1cnc[nH]1)NC(=O)[C@@H](NC(=O)Nc1cc(C(F)(F)F)cc(C(F)(F)F)c1)C(C)C,35.4% [100 µM],-80.3% [100 µM] (active),-95.3% [100 µM] (active),-96.3% [100 µM] (active),-96.8% [100 µM] (active),-93.2% [100 µM] (active),-91.5% [100 µM] (active),-96.2% [100 µM] (active),-84.5% [100 µM] (active),-96.1% [100 µM] (active)
COCCCNS(=O)(=O)c1ncnc2nc[nH]c12,124%,125%,116%,122%,124%,106%,109%,112%,111%,152%
CC(C)N(Cc1ccccc1)c1c(Cl)ssc1=O,108%,100%,113%,101%,102%,95.9%,104%,93.1%,96.3%,101%
O=C(Nc1nc2ccc(OC(F)(F)F)cc2s1)c1ccc(F)cc1,12%,15.7%,73.7%,12.3%,6.58% (active),12.4%,-7.36% (active),7.77% (active),11.3%,33.5%
CC(=O)N1N=C(c2ccc(C(F)(F)F)cc2)CC1c1ccc2c(c1)OCO2 (stereo not given),81.1%,47.4%,90%,91%,94.6%,73.9%,95%,65%,81.4%,95.4%
